# Measured values published in PubChem BioAssay (Tox21).
# Results filed as inconclusive are left out. Entries that show only a call come without a potency. Active and inactive are the calls of the source. Unless noted, calls come from the whole dose curve; as a rule, active = well fitted curve in the direction sought with a large enough effect in the repeat runs; inconclusive = weak or mixed curves; inactive = no such curve, though single readings can be large; an effect the other way counts as inactive or inconclusive.
# Assays:
# [1] = A CellTox Green Cytotoxicity Assay to monitor cytotoxicity in HepG2 cells - 8 hour (AID 1224890); note: nearly all actives have a fitted effect of over 45% in size; note: potency is the fitted concentration of half-maximal effect
# Procedure, shortened: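 Using 1536-well format, dye-containing HepG2 suspension was seeded, allowed 5 h at 37 C/5% CO2, dosed by pintool with compounds, positive and negative controls, and imaged for fluorescence across 40 h.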
# [2] = qHTS assay to identify small molecule antagonists of the estrogen receptor alpha (ER-alpha) signaling pathway using the BG1 cell line in the presence of 0.1 nM 17-beta-estradiol - cell viability counter screen (AID 1259241); note: nearly all actives have a fitted effect of over 40% in size
# Procedure, shortened: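 Viability in VM7Luc4E2 cells after 22 hr compound exposure under 0.1 nM 17beta-estradiol stimulation, by CellTiter-Fluor.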
# [3] = qHTS assay to identify small molecule HDAC inhibitors (AID 1259364); note: potency is the fitted concentration of half-maximal effect;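 note: wild-type HCT-116 cells with endogenous class I/II HDAC activity; nearly all actives have a fitted effect of over 45% in size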
# Procedure, shortened: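 Read-out: luminescence of HDAC-Glo I/II reagent, 30 min RT, reflecting class I/II deacetylase activity in whole HCT-116 cells pre-exposed 2 h to DMSO-dissolved compounds.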
# [4] = qHTS assay to identify small molecule HDAC inhibitors - cell viability counter screen (AID 1259365); note: series mostly up to about 92 µM; nearly all actives have a fitted effect of over 50% in size
# Procedure, shortened: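 Cytotoxicity was gauged in wild-type HCT-116 cells after a brief 2hr treatment with DMSO-dissolved compounds at 37C and 5% CO2, using CellTiter-Glo luminescence developed for 30min at room temperature.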
# [5] = qHTS assay to identify small molecule agonists of the sonic hedgehog signaling (Shh) pathway - cell viability counter screen (AID 1259366); note: nearly all actives have a fitted effect of over 50% in size; note: potency is the fitted concentration of half-maximal effect
# Procedure, shortened: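 Stable Gli1-Luc NIH/3T3 clone, 2,000 cells/well. Compound exposure 24hr at 37C. Read-out: CellTiter-Fluor fluorescence.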
# [6] = qHTS assay to identify small molecule antagonists of the sonic hedgehog signaling (Shh) pathway - cell viability counter screen (AID 1259367); note: nearly all actives have a fitted effect of over 55% in size; note: potency is the fitted concentration of half-maximal effect
# Procedure, shortened: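 Seed 3T3 Gli1-Luc cells at 2,000 per well; incubate 4 hr; add compound in DMSO, then conditioned medium; incubate at 37C with 5% CO2; add CellTiter-Fluor after 23 hr; read fluorescence 1 hr later.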
# [7] = qHTS assay to identify small molecule agonists of the sonic hedgehog signaling (Shh) pathway (AID 1259368; calls by dose curve;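 note: NIH/3T3-derived 3T3Gli1-Luc cells carrying a stable Gli1-driven firefly luciferase reporter; series mostly up to about 92 µM; nearly all actives have a fitted effect of over 15% in size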)
# Procedure, shortened: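 A Gli1 transcriptional response element controlled firefly luciferase in 3T3Gli1-Luc cells. Compounds and a positive control were added 4 hr after plating, and cells were incubated a further 24 hr at 37 C before luminescence detection.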
# [8] = qHTS assay to identify small molecule antagonists of the sonic hedgehog signaling (Shh) pathway (AID 1259369; calls by dose curve; note: nearly all actives have a fitted effect of over 45% in size; note: potency is the fitted concentration of half-maximal effect)
# Procedure, shortened: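 For antagonist detection, the reporter line received test compounds together with conditioned medium, incubated 24hr at 37 C, 5% CO2, then luminescence was recorded following 30min room-temperature luciferase reagent incubation.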
# [9] = target: Estrogen receptor beta (Homo sapiens) (UniProt Q92731); assay: qHTS assay to identify small molecule agonists of the estrogen receptor beta (ER-beta) signaling pathway (AID 1259377; active = well fitted activation curve with a large enough effect in the signal ratio in the repeat runs, not every such curve was filed as active; the % refers to the signal ratio)
# Chain of Estrogen receptor beta (Homo sapiens) (Q92731 whole entry, looked up): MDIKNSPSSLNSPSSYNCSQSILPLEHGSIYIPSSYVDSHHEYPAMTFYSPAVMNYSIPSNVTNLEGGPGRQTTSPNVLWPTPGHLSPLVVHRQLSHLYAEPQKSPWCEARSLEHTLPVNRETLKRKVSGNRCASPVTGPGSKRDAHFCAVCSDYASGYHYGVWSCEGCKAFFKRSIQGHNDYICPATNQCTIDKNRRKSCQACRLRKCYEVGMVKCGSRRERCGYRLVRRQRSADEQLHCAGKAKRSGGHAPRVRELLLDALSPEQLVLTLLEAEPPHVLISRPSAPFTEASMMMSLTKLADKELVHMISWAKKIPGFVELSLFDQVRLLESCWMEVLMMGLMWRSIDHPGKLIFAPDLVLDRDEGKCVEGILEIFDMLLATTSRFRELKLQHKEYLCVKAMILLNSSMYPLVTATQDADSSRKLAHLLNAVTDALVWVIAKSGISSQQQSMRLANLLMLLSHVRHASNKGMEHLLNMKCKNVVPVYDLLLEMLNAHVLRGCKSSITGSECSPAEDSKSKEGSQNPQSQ
# Procedure, shortened: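 Measured by fluorescence intensity from a B/G FRET beta-lactamase substrate (2 h, room temperature) in ER-beta-UAS-bla HEK293T cells treated with DMSO-dissolved compounds for 16 hr at 37C and 5% CO2.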
# [10] = target: Estrogen receptor beta (Homo sapiens) (UniProt Q92731); assay: qHTS assay to identify small molecule antagonists of the estrogen receptor beta (ER-beta) signaling pathway (AID 1259378; active = well fitted inhibition curve with a large enough effect in the signal ratio in the repeat runs, not every such curve was filed as active; the % refers to the signal ratio)
# Procedure, shortened: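 ER-beta-UAS-bla HEK293T cells in 2% charcoal-stripped FBS medium treated with compound plus 1nM final 17-beta-estradiol for 16 hr at 37C. Beta-lactamase reporter read by FRET substrate fluorescence after 2 hours at room temperature.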
# [11] = qHTS assay to identify small molecule agonists of the androgen receptor (AR) signaling pathway in the presence of an antagonist - cell viability counter screen (AID 1259379); note: nearly all actives have a fitted effect of over 25% in size; note: potency is the fitted concentration of half-maximal effect
# Procedure, shortened: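 Seed MDA-kb2 at 3,000 cells/well; incubate 5 hr, 37C, 0% CO2. Add nilutamide to 3.0uM final, then pin compounds at 15 concentrations. Incubate 16 hr. Add CellTiter-Fluor at 15 hr, read fluorescence after 1 hr.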
# [12] = qHTS assay to identify small molecule agonists of the estrogen receptor beta (ER-beta) signaling pathway - cell viability counter screen (AID 1259380); note: nearly all actives have a fitted effect of over 30% in size; note: potency is the fitted concentration of half-maximal effect
# Procedure, shortened: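 CellTiter-Glo read, 30 min RT, same wells as bla assay; cells ER-beta-UAS-bla HEK293T; 16 hr compound, 37C; medium 2% charcoal-stripped FBS.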
# [13] = qHTS assay to identify small molecule antagonists of the estrogen receptor beta (ER-beta) signaling pathway - cell viability counter screen (AID 1259382); note: series mostly up to about 92 µM; nearly all actives have a fitted effect of over 55% in size
# Procedure, shortened: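 In this multiplexed counter screen, cells were seeded at 2,000 per well in medium with 2% charcoal-stripped FBS and incubated 6 hr before compound and 1nM final E2 were added. Sixteen hours later, ATP-based luminescence reported viability.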
# [14] = qHTS assay to identify small molecule agonists or antagonists of the thyroid stimulating hormone receptor (TSHR) signaling pathway - wild type cell line counter screen (AID 1259384; calls by dose curve)
# Procedure, shortened: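 Wild-type Hek293 cells, 800/well, 18 h at 37C, then compound with Ro20-1724 for 30 min RT. cAMP by HTRF (cAMP-d2/anti-cAMP cryptate), 1 h RT, fluorescence read. 15 concentrations, triplicates.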
# [15] = target: Estrogen receptor (Homo sapiens) (UniProt P03372); assay: qHTS assay to identify small molecule agonists of the estrogen receptor alpha (ER-alpha) signaling pathway in the presence of an antagonist (AID 1259383; calls by dose curve; note: top concentration of the series differs between compounds; nearly all actives have a fitted effect of over 15% in size)
# Chain of Estrogen receptor (Homo sapiens) (P03372 whole entry, looked up): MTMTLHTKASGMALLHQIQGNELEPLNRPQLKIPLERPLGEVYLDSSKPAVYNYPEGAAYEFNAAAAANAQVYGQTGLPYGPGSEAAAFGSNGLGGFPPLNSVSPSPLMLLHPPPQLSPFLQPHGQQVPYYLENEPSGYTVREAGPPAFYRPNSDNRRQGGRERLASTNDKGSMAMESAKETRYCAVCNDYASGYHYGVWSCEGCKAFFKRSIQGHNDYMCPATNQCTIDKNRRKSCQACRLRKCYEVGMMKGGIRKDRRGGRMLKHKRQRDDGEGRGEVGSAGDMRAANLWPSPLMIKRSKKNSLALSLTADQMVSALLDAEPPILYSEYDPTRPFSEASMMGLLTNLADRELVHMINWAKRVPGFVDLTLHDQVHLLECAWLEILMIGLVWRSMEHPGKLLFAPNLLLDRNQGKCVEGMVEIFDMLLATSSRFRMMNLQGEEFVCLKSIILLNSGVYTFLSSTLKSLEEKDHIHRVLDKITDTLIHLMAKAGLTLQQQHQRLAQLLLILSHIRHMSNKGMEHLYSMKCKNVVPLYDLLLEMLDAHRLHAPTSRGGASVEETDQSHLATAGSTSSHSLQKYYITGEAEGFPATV
# Procedure, shortened: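 Stably transfected VM7Luc4E2 reporter cells, kept 5 days in charcoal-stripped serum, received ICI-182,780 at 10.0nM final before compound addition. Following 22hr incubation at 37C and 5% CO2, luciferase signal was read by luminescence.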
# [16] = target: Estrogen receptor (Homo sapiens) (UniProt P03372); assay: qHTS assay to identify small molecule antagonists of the estrogen receptor alpha (ER-alpha) signaling pathway using the BG1 cell line in the presence of 0.1 nM 17-beta-estradiol (AID 1259244); note: nearly all actives have a fitted effect of over 50% in size
# Procedure, shortened: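 Estradiol at 0.1 nM (final) stimulates the endogenous ER-alpha of VM7Luc4E2 cells carrying an ERE-driven luciferase; compounds are co-incubated 22 h at 37C and luciferase output quantified by luminescence.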
# [17] = qHTS assay to identify small molecule antagonists of the androgen receptor (AR) signaling pathway using the MDA cell line in the presence of 0.5 nM R1881 - cell viability counter screen (AID 1259242); note: nearly all actives have a fitted effect of over 45% in size
# Procedure, shortened: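 Viability of MDA-kb2 cells was multiplexed with the luciferase AR readout; after 16 hr with compounds and R1881 at 0.5 nM final, CellTiter-Fluor fluorescence was recorded.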
# [18] = target: Androgen receptor (Homo sapiens) (UniProt P10275); assay: qHTS assay to identify small molecule antagonists of the androgen receptor (AR) signaling pathway using the MDA cell line in the presence of 0.5 nM R1881 (AID 1259243); note: nearly all actives have a fitted effect of over 50% in size
# Chain of Androgen receptor (Homo sapiens) (P10275 whole entry, looked up): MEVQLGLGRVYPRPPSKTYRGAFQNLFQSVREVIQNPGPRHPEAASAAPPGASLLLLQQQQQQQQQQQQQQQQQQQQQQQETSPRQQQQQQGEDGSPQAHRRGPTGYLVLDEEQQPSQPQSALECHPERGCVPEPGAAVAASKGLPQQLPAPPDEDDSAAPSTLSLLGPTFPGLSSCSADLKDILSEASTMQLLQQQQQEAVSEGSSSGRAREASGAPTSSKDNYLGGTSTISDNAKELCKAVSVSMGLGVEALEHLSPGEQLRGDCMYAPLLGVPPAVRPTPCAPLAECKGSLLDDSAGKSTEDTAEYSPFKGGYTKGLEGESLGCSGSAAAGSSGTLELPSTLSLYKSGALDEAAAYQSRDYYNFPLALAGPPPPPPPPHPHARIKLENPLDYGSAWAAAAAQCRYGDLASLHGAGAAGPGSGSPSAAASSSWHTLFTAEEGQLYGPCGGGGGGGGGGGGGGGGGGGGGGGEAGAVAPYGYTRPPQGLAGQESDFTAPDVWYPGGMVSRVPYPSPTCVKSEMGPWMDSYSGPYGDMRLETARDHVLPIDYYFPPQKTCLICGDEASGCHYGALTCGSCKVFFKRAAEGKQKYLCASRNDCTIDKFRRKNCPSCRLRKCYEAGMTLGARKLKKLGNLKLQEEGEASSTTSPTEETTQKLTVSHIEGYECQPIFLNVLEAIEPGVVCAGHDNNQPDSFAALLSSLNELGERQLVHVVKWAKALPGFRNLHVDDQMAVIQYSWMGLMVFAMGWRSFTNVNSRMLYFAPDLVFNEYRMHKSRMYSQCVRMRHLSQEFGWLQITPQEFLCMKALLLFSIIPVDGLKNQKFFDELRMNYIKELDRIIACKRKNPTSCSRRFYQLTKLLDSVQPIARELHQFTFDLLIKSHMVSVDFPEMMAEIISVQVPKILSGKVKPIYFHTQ
# Procedure, shortened: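 Reporter cells cultured without CO2 receive test chemicals, then 0.5 nM R1881 final; after 16 hr at 37C, ONE-Glo is added and light output recorded.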
# [19] = qHTS assay to identify small molecule phospholipidosis (PLD) inducers (AID 1259344; active = well fitted curve in the direction sought with a large enough effect; an effect the other way counts as inactive or inconclusive)
# Procedure, shortened: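 Quantitative HTS in HepG2: compound plus LipidTOX Red dye for 24 h, paraformaldehyde fixation with Hoechst 33342, widefield high-content imaging; amiodarone as positive and DMSO as negative control.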
# [20] = target: Androgen receptor (Homo sapiens) (UniProt P10275); assay: qHTS assay to identify small molecule agonists of the androgen receptor (AR) signaling pathway in the presence of an antagonist (AID 1259381; calls by dose curve; note: nearly all actives have a fitted effect of over 15% in size)
# Procedure, shortened: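 Test compounds at 15 concentrations were incubated for 16hr with MDA-kb2 reporter cells in presence of 3.0uM nilutamide (final). Signal: ONE-Glo luciferase luminescence.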
Structure (SMILES),Potency [1],Potency [2],Potency [3],Potency [4],Potency [5],Potency [6],Potency [7],Potency [8],Potency [9],Potency [10],Potency [11],Potency [12],Potency [13],Potency [14],Potency [15],Potency [16],Potency [17],Potency [18],Potency [19],Potency [20]
CC(=O)NCCO,inactive,inactive,inactive,inactive,inactive,inactive,inactive,inactive,inactive,inactive,inactive,inactive,inactive,inactive,,,,,,
Cc1ccc2c(c1)CCCN2,inactive,inactive,inactive,inactive,inactive,inactive,inactive,inactive,,,inactive,inactive,inactive,inactive,inactive,,,,,
NC(=O)CCCCC(N)=O,inactive,inactive,inactive,inactive,inactive,inactive,inactive,inactive,inactive,inactive,inactive,inactive,inactive,inactive,inactive,inactive,,,,
O=C(O)CCC(=O)c1ccc(-c2ccccc2)cc1,,inactive,13.3 µM (active),inactive,,inactive,inactive,inactive,inactive,,inactive,inactive,inactive,inactive,,,inactive,inactive,inactive,inactive
C[C@@H]1[C@H](O)[C@@H](C)/C=C/C=C\C=C\C=C\C=C\C=C\C=C\[C@H](O[C@@H]2O[C@H](C)[C@@H](O)[C@H](N)[C@@H]2O)C[C@@H]2O[C@](O)(C[C@@H](O)C[C@@H](O)[C@H](O)CC[C@@H](O)C[C@@H](O)CC(=O)O[C@H]1C)C[C@H](O)[C@H]2C(=O)O (stereo in doubt),inactive,inactive,inactive,inactive,,,inactive,,,,61.1 µM (active),61.1 µM (active),,inactive,inactive,inactive,,,inactive,
CCOC(=O)N1CCC(Nc2ccc(Cl)cc2N)CC1,inactive,inactive,inactive,inactive,,inactive,inactive,2.98 µM (active),,,inactive,inactive,,inactive,inactive,inactive,,,,inactive
CCOc1ncc(F)c(=O)[nH]1,inactive,inactive,inactive,inactive,,inactive,inactive,inactive,,inactive,inactive,inactive,inactive,inactive,inactive,inactive,,,,
Nc1ccc(NC(=O)c2ccc(N)cc2)cc1,,inactive,27.3 µM (active),inactive,inactive,,inactive,inactive,,,inactive,54.5 µM (active),,,inactive,inactive,inactive,inactive,,inactive
CC1CCCC(=O)C1=O (configuration not stated),,inactive,inactive,inactive,,inactive,inactive,inactive,,,inactive,inactive,inactive,,inactive,inactive,inactive,inactive,,inactive
CC1CCc2nccnc21 (configuration not stated),inactive,inactive,inactive,inactive,inactive,inactive,inactive,inactive,inactive,inactive,inactive,inactive,inactive,,inactive,inactive,,,,
CC(C)(C)S,inactive,inactive,inactive,inactive,inactive,inactive,inactive,inactive,,,inactive,inactive,inactive,inactive,inactive,inactive,,,,
Cc1c[nH]c2ccccc12,inactive,inactive,inactive,inactive,,inactive,inactive,,,,inactive,inactive,,inactive,,,,,inactive,
CC(C)Cc1ccc(CC(=O)O)cc1,21.3 µM (active),inactive,inactive,inactive,inactive,inactive,inactive,,inactive,,inactive,inactive,,,,,,,inactive,
O=C1c2ccccc2C(=O)c2c(O)ccc(O)c21,21.9 µM (active),,inactive,inactive,inactive,inactive,inactive,,,,,inactive,inactive,,,,inactive,,,
O=[N+]([O-])c1ccc2ncccc2c1,inactive,inactive,inactive,inactive,inactive,inactive,inactive,inactive,inactive,inactive,inactive,inactive,,inactive,inactive,inactive,,,,
CSSc1ccoc1C,inactive,inactive,inactive,inactive,inactive,inactive,inactive,inactive,inactive,inactive,inactive,inactive,,inactive,,,,,,
COC(=O)Nc1nc2ccc(C(=O)C3CC3)cc2[nH]1,inactive,inactive,23.7 µM (active),inactive,inactive,,inactive,inactive,inactive,inactive,,inactive,inactive,inactive,inactive,inactive,,,,
COc1cc(NCc2ccc3nc(N)nc(N)c3c2C)cc(OC)c1OC,inactive,,inactive,inactive,15 µM (active),15 µM (active),inactive,,,,inactive,0.237 µM (active),,inactive,inactive,inactive,inactive,,inactive,
